# In PubChem BioAssay (NCATS):
# Values joined by “and” are separate entries in the source; they are usually repeats but may differ in a detail not shown here. Equal values may be shown once. Records with an inconclusive call do not appear. Where a call stands in place of a potency, no number is given. Active and inactive are the calls of the source. Unless noted, the call rests on the fitted dose curve; in most records, active means well fitted curve in the direction sought with a large enough effect; inconclusive means small, poorly fitted or top-dose-only effect, or another doubt; inactive means no such curve, though single readings can be large; an effect the other way counts as inactive or inconclusive.
# Assays:
# [1] = Primary qHTS for inhibitors of nuclear receptor binding SET domain protein 2 (NSD2) in an RCH-ACV wild type WT cells (2C) (AID 1645877); further: potency means the concentration at half of the fitted maximal effect; nearly all actives have a fitted effect of over 70% in size
# [2] = target: Phospholipid hydroperoxide glutathione peroxidase GPX4 (Homo sapiens) (UniProt P36969); test: Primary qHTS Assay for Inhibitors of Recombinant Selenoprotein Glutathione Peroxidase 4 (GPX4) (AID 1845192); details: outcome: dose series up to 50 µM unless noted; further: nearly all actives have a fitted effect of over 65% in size; further: potency means the concentration at half of the fitted maximal effect
# Sequence of Phospholipid hydroperoxide glutathione peroxidase GPX4 (Homo sapiens) (P36969 whole entry, looked up): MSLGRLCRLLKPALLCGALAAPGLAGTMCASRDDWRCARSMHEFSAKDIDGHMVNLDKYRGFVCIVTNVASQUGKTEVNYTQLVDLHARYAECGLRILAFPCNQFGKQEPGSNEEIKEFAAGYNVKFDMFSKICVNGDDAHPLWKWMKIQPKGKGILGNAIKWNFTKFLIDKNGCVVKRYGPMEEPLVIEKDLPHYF
# Method in brief: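 GR-coupled assay: recombinant GPX4 preincubated 30 min with compound at room temperature; final 200 nM GPX4, 1 mM GSH, 0.5 mM cumene hydroperoxide, 0.5 mM NADPH, 100 nM GR, 0.01% BSA, pH 7.5 Tris. NADPH fluorescence (340/450 nm) read at 0 and 15 min.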
# [3] = qHTS drug screen for cell cycle checkpoint inhibitors in PARPi-resistant BRCA-mutant ovarian cancer cell lines. (AID 1963452; calls by dose curve); details: PEO1/OlaR viability, CellTiter-Glo luminescence, 96 h, stronger effect = lower value
# Method in brief: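 PEO1, PEO4 and PEO1/OlaR ovarian cancer cells, 600 per well, exposed 96 h at 37C to a dilution series. Viability read by CellTiter-Glo luminescence, normalized to DMSO and empty wells; activity summarized as Z-AUC.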
# [4] = qHTS assay to identify inhibitors of the type 1 interferon - major histocompatibility complex class I in skeletal muscle: Counter screen cell viability and HiBit confirmation (AID 1347412); details: iHSKM muscle cells + IFN-b, HiBiT or CellTiter-Glo, 24 h; for activity change, negative = inhibition: at 45.9 µM (top of the series); further: potency means the concentration at half of the fitted maximal effect; on all read-outs here: nearly all actives have a fitted effect of over 60% in size
# Method in brief: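 After 24 h with human IFN-beta (4 ng/ml) and compound titrations (top 46 uM final, 1:3, 12 points), HLA-B HiBit myoblasts were lysed for either Nano-Glo HiBiT luminescence or CellTiter Glo viability on paired plates.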
# [5] = Primary qHTS for inhibitors of nuclear receptor binding SET domain protein 2 (NSD2) in an isogenic RCH-ACV NSD2 p.E1099K mutant (9B) (AID 1645876); further: potency means the concentration at half of the fitted maximal effect; nearly all actives have a fitted effect of over 70% in size
# [6] = target: Glutathione peroxidase 1 (Homo sapiens) (UniProt P07203); test: Primary qHTS Assay for Inhibitors of Recombinant Selenoprotein Glutathione Peroxidase 1 (GPX1) (AID 1845191); further: nearly all actives have a fitted effect of over 65% in size
# Sequence of Glutathione peroxidase 1 (Homo sapiens) (P07203 whole entry, looked up): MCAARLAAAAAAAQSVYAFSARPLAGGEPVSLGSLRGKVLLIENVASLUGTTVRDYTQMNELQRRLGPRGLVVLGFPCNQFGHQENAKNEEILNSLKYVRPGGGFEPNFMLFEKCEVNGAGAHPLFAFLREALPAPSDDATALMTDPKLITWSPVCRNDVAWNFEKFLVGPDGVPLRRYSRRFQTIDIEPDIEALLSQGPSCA
# Method in brief: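 GR-coupled assay: compounds preincubated 30 min at room temperature with GPX1, then reaction started with CHP; final 10 nM GPX1, 1 mM GSH, 0.5 mM CHP, 0.5 mM NADPH, 100 nM GR, 0.01% BSA, pH 7.5 Tris buffer. NADPH fluorescence (340/450 nm) read at 0 and 15 min.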
# [7] = Validation of Assay for Modulators of Lamin A Splicing (AID 1459; active means well fitted curve in the direction sought with a large enough effect in the signal ratio; the % refers to the signal ratio;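 further: cells exposed to compound for two days before reading; ratio rise marks activators and ratio drop marks inhibitors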)
# Method in brief: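 Splicing correction read as GFP (500-530 nm) over DsRed2 (575-640 nm) object intensity after 48 h compound exposure of reporter HeLa S3 clones (600 cells/well, 2% FBS medium); ancitabine and cycloheximide titrations, 0.5% DMSO as vehicle.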
# [8] = qHTS Assay for Lipid Storage Modulators (AID 1519; calls by dose curve); details: Drosophila S3 cells, BODIPY lipid droplet/cell ratio, laser cytometry, cells loaded with oleic acid; for activity change, negative = inhibition: at 57.5 µM (top of the series)
# Method in brief: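 Cells seeded at 5,000 per well were treated with compounds over a concentration series and loaded with oleic acid (400 uM, as added). Lipid droplet fluorescence (488 nm excitation, 500-530 nm channel) was read by laser-scanning cytometry and normalized to 20 uM Triacsin C.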
# [9] = target: DNA repair nuclease/redox regulator APEX1 (Homo sapiens) (UniProt P27695); test: qHTS Validation Assay for Inhibitors of the Human Apurinic/apyrimidinic Endonuclease 1 (APE1) (AID 1705;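 further: TAMRA fluorescence gain over two minutes as APE1 cuts a quenched THF abasic duplex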)
# Sequence of DNA repair nuclease/redox regulator APEX1 (Homo sapiens) (P27695 whole entry, looked up): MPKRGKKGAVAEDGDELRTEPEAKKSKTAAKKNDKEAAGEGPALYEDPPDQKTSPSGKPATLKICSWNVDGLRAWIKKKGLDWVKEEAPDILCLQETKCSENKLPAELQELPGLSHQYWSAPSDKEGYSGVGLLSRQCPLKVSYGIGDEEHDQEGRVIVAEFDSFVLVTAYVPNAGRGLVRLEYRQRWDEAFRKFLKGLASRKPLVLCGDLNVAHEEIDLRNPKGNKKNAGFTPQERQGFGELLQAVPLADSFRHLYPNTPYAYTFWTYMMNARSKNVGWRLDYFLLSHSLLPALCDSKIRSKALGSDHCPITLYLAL
# Method in brief: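 Activity read as rising fluorescence (598 nm emission, 525 nm excitation) from incision of a TAMRA/BHQ-2 duplex carrying a THF abasic site (50 nM). Compound and enzyme sat 15 min at RT before substrate start; signal change between first and third 60-s reads.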
# [10] = Counterscreen for APE1 Inhibitors: Fluorescent Dye Displacement Validation Assay (AID 1707)
# Method in brief: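 Assay buffer: Tris-HCl pH7.5 with 50mM NaCl, 2 mM MgCl2, 0.01% Tween-20. Dye 250 nM, duplex 50 nM final. Readout: decrease in ThO endpoint fluorescence, 480 nm excitation, 540 nm emission.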
# [11] = target: Endonuclease 4 (Escherichia coli (strain K12)) (UniProt P0A6C1); test: Counterscreen for APE1 Inhibitors: qHTS Validation Assay for Inhibitors of Endonuclease IV (AID 1708)
# Method in brief: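 E. coli EndoIV at 2 nM final, preincubated 15 min at room temperature with compound, then 50 nM TAMRA/BHQ-2 THF abasic-site duplex added. Buffer: 50 mM Tris-HCl pH 7.5, 50 mM NaCl, 2 mM MgCl2, 1 mM DTT, 0.01% Tween-20. Kinetic fluorescence increase, third minus first read.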
# [12] = target: ATP-dependent DNA helicase Q1 (Homo sapiens) (UniProt P46063); test: qHTS Validation Assay for Inhibitors of RecQ-Like Dna Helicase 1 (RECQ1) (AID 2353)
# Sequence of ATP-dependent DNA helicase Q1 (Homo sapiens) (P46063 whole entry, looked up): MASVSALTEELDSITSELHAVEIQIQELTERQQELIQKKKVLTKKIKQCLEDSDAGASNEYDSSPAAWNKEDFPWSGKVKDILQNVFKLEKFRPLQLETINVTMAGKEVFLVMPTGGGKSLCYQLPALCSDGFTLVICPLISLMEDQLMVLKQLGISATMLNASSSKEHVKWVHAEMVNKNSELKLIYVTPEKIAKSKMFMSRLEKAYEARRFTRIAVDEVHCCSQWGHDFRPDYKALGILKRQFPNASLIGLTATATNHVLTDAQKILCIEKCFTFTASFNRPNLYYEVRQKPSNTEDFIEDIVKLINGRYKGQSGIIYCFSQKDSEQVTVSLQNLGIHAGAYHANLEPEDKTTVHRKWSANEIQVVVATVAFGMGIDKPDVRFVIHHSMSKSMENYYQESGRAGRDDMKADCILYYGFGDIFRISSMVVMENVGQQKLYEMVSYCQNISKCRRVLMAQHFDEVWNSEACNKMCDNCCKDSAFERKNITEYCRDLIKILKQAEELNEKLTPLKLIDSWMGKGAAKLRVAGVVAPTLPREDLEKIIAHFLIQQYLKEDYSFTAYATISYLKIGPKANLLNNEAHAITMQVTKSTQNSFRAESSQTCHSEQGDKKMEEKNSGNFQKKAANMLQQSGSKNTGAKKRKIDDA
# Method in brief: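 50 nM RECQ1T1 preincubated 15 min with compound in Tris pH 8.0 buffer with MgCl2, DTT, Tween-20 and 2.5 ug/ml poly(dI-dC); started with 200 nM TAMRA/BHQ-2 forked duplex and 2 mM ATP. Unwinding read as fluorescence (525/598 nm), two reads 2 h apart.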
# [13] = Validation screen for small molecules that induce DNA re-replication in MCF 10A normal breast cells (AID 463097); further: nearly all actives have a fitted effect of over 60% in size
# Method in brief: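 Read-out is Hoechst total nuclear intensity by fluorescence scanning imager, flagging increased high-DNA-content nuclei. Compounds were incubated with MCF 10A cells for 48 hr (37 C, 5% CO2) before 40 min staining.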
# [14] = Quantitative high throughput screen for delayed death inhibitors of the malarial parasite plastid, 96 hour incubation (AID 488745); further: nearly all actives have a fitted effect of over 70% in size; further: potency means the concentration at half of the fitted maximal effect
# Method in brief: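 Luciferase-expressing P. falciparum in erythrocytes (2% hematocrit, 0.1% parasitemia) incubated with compound for 96 h at 37 C, 5% CO2, in RPMI 1640 with 0.5% Albumax. Growth inhibition read as decreased luminescence.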
# [15] = Quantitative high throughput screen for delayed death inhibitors of the malarial parasite plastid, 48 hour incubation (AID 488752); further: nearly all actives have a fitted effect of over 65% in size; further: potency means the concentration at half of the fitted maximal effect
# Method in brief: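 Erythrocytes infected with firefly luciferase-expressing P. falciparum (2% hematocrit, 0.1% parasitemia) cultured with compound for 48 h at 37 C, 5% CO2, in RPMI 1640/0.5% Albumax. Growth inhibition read as loss of luminescence.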
# [16] = target: Transient receptor potential cation channel subfamily V member 1 (Homo sapiens) (UniProt Q8NER1); test: HTS Assay for Compounds that Act as Enhancers of the Vanilloid Receptor 1 (AID 488979)
# Sequence of Transient receptor potential cation channel subfamily V member 1 (Homo sapiens) (Q8NER1 whole entry, looked up): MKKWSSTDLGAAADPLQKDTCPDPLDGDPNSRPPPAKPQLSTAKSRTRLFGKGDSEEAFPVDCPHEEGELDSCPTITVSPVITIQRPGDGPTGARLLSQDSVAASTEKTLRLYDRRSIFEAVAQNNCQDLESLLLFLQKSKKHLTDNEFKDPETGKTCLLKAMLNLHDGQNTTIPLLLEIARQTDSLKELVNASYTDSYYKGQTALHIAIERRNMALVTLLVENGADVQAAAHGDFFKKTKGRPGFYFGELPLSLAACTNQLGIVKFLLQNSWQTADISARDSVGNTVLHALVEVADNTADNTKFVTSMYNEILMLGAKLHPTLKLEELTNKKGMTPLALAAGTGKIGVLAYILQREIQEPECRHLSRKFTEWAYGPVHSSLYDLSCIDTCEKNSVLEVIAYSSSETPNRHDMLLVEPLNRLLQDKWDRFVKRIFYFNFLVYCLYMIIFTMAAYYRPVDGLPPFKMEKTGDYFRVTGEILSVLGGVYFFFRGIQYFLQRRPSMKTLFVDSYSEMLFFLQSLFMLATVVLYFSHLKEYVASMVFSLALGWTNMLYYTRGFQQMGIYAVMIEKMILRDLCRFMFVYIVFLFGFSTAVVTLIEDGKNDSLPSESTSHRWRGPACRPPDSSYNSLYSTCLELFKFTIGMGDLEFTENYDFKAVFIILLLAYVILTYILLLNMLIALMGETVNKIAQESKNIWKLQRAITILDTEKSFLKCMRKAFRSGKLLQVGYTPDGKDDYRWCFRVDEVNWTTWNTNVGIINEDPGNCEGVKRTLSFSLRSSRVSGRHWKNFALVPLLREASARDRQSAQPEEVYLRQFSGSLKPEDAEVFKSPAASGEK
# Method in brief: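 TRPV1 cells loaded with Fluo-8 calcium dye; compound added and Ca2+ signal (ex 480/em 520 nm) followed 3 min, then capsaicin at EC20 added and read 2 more min to detect enhancement.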
# [17] = target: Thyrotropin receptor (Homo sapiens) (UniProt P16473); test: qHTS Assay for Antagonists of the Thyroid Stimulating Hormone Receptor (AID 488980)
# Sequence of Thyrotropin receptor (Homo sapiens) (P16473 whole entry, looked up): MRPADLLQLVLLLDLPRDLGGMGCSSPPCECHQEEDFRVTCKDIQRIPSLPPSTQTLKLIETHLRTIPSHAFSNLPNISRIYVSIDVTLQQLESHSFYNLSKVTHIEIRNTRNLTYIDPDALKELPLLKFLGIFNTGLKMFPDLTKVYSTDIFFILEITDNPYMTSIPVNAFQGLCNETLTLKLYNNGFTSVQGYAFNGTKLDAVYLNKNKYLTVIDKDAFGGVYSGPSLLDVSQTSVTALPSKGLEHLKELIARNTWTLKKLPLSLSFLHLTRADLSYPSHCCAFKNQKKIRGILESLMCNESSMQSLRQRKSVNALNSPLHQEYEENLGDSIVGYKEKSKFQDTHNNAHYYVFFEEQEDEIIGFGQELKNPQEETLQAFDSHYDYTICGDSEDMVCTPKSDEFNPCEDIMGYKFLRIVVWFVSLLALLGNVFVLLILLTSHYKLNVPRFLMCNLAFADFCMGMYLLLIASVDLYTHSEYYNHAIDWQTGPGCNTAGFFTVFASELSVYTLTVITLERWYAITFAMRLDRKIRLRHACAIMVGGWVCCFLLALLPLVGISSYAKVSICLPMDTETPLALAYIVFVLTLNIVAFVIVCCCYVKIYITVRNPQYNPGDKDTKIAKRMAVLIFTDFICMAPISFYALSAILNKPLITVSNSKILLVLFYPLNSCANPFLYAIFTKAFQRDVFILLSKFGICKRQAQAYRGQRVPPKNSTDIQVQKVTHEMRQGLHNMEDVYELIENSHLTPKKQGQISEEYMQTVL
# Method in brief: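 Inhibition of cAMP raised by EC80 TSH (4 nM final) was read by HTRF, with lysate cAMP competing against cAMP-d2 for cryptate antibody after 30 min at room temperature. The cells were transfected HEK293 held in phosphodiesterase inhibitor RO 20-1724 at 70 uM.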
# [18] = target: Galactokinase (Homo sapiens) (UniProt P51570); test: qHTS Validation Assay for Inhibitors of Human Galactokinase (GALK) (AID 493189)
# Sequence of Galactokinase (Homo sapiens) (P51570 whole entry, looked up): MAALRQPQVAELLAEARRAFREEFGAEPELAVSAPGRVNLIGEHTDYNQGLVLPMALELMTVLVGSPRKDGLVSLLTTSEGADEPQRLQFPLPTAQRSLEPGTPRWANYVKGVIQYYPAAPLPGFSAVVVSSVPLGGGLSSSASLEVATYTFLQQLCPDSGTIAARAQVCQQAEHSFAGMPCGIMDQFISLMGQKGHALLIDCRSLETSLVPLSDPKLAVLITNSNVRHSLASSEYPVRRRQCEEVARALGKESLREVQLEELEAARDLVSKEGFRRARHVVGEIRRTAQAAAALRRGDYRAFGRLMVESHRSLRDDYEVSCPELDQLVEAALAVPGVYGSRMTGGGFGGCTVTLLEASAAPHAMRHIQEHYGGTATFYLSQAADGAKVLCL
# Method in brief: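 Inhibition was measured as remaining ATP, detected by luciferase luminescence after a 1 h room-temperature reaction. Final conditions: 5 nM GALK, 100 uM galactose, 35 uM ATP, pH 8.0 HEPES buffer.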
# [19] = Validation screen for small molecules that induce DNA re-replication in SW480 colon adenocarcinoma cells (AID 504364)
# Method in brief: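 SW480 cells (250/well) exposed 48 h at 37 C, 5% CO2, then Hoechst-stained 40 min. Nuclear DNA content imaged by fluorescence scanning (405 nm excitation, 500-530 nm emission); re-replication scored as increased nuclei with elevated intensity.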
# [20] = measured here: PEO1 parental Z-AUC
# [21] = measured here: cell count channel max response
# [22] = measured here: lipid channel max response
smiles,measurement,setting,value
N#CCC1(n2cc(-c3ncnc4[nH]ccc34)cn2)CN(C2CCN(C(=O)c3ccnc(C(F)(F)F)c3F)CC2)C1,Potency,[1],18.6 µM (active)
same,Potency,[2],20.2 µM (active)
same,Z-AUC,[3],-0.205 (inactive)
same,Z-AUC,[3]; [20],-0.513
same,Z-AUC,[3]; measured here: PEO4 Z-AUC,-0.617
same,Potency,[4]; HiBiT,1.57 µM (active)
same,"activity change, negative = inhibition",[4]; Viability,14.7% (inactive)
Nc1nc2c(c(=O)[nH]1)N1CN(c3ccc(C(=O)N[C@@H](CCC(=O)O)C(=O)O)cc3)CC1CN2 (stereo not given in full),Potency,[5],0.833 µM (active)
same,Potency,[1],0.742 µM (active)
same,Potency,[6],inactive
same,Potency,[2],inactive
same,Z-AUC,[3],-1.54 (inactive)
same,Z-AUC,[3]; [20],-1.06
same,Z-AUC,[3]; measured here: PEO4 Z-AUC,-0.345
same,"activity change, negative = inhibition",[4]; Viability,-12% (inactive)
CC/C(=C(/c1ccc(O)cc1)c1ccc(OCCNC)cc1)c1ccccc1,Potency,[5],33.2 µM (active)
same,Potency,[6],inactive
same,Potency,[2],inactive
same,Z-AUC,[3],0.452 (inactive)
same,Z-AUC,[3]; [20],0.257
same,Z-AUC,[3]; measured here: PEO4 Z-AUC,-0.283
same,"activity change, negative = inhibition",[4]; HiBiT,-7.57% (inactive)
same,"activity change, negative = inhibition",[4]; Viability,-19.4% (inactive)
COc1cc(N2CCN(C)CC2)ccc1Nc1ncc2c(n1)N(C)c1ccccc1C(=O)N2C,Potency,[5],2.35 µM (active)
same,Potency,[1],2.35 µM (active)
same,Potency,[6],inactive
same,Potency,[2],inactive
same,Z-AUC,[3],-0.347 (inactive)
same,Z-AUC,[3]; [20],0.0513
same,Z-AUC,[3]; measured here: PEO4 Z-AUC,-0.152
same,"activity change, negative = inhibition",[4]; Viability,22.1% (inactive)
C[C@]12CCC(=O)C=C1CC[C@@H]1C2[C@@H](O)C[C@@]2(C)[C@H]1CC[C@]2(O)C(=O)CO (stereo not given in full),outcome,[7],inactive
same,"activity change, negative = inhibition",[8],0.0073% (inactive) and -1.01% (inactive)
same,max response,[8]; [21],2.28% and 8.51%
same,max response,[8]; [22],2.14% and 9.17%
same,Potency,[9],inactive
same,Potency,[10],inactive
same,outcome,[11],inactive
same,Potency,[12],inactive
same,outcome,[13],inactive
same,Potency,[14],inactive
same,Potency,[15],inactive
same,outcome,[16],inactive
same,outcome,[17],inactive
same,outcome,[18],inactive
same,outcome,[19],inactive
Nc1nc(Nc2ccccc2)nc2c1ncn2[C@@H]1O[C@H](CO)[C@H](O)[C@H]1O,outcome,[7],inactive
same,"activity change, negative = inhibition",[8],-0.104% (inactive)
same,max response,[8]; [21],-25.4%
same,max response,[8]; [22],-24.2%
same,Potency,[9],inactive
same,Potency,[10],inactive
same,outcome,[11],inactive
same,Potency,[12],inactive
same,outcome,[13],inactive
same,Potency,[14],inactive
same,Potency,[15],inactive
same,outcome,[16],inactive
same,outcome,[17],inactive
same,outcome,[18],inactive
same,outcome,[19],inactive
O=C(O)CC[C@H](NC(=O)c1ccccc1C(=O)O)C(=O)O,outcome,[7],inactive
same,"activity change, negative = inhibition",[8],-0.627% (inactive)
same,max response,[8]; [21],34.2%
same,max response,[8]; [22],31.2%
same,Potency,[9],inactive
same,Potency,[10],inactive
same,outcome,[11],inactive
same,Potency,[12],inactive
same,outcome,[13],inactive
same,Potency,[14],inactive
same,Potency,[15],inactive
same,outcome,[16],inactive
same,outcome,[17],inactive
same,outcome,[18],inactive
same,outcome,[19],inactive
OC[C@H]1O[C@@H](n2cnc3c(NCCc4ccccc4)ncnc32)[C@H](O)[C@H]1O,outcome,[7],inactive
same,"activity change, negative = inhibition",[8],-0.874% (inactive)
same,max response,[8]; [21],-25.2%
same,max response,[8]; [22],-26.1%
same,Potency,[9],inactive
same,Potency,[10],inactive
same,outcome,[11],inactive
same,Potency,[12],inactive
same,outcome,[13],inactive
same,Potency,[14],inactive
same,Potency,[15],inactive
same,outcome,[16],inactive
same,outcome,[17],inactive
same,outcome,[18],inactive
same,outcome,[19],inactive
CN(C)C1C(=O)C(C(N)=O)=C(O)[C@@]2(O)C(=O)C3=C(O)c4c(O)ccc(Cl)c4[C@@H](O)C3C[C@@H]12 (stereo not given in full),outcome,[7],inactive
same,Potency,[9],inactive
same,Potency,[10],inactive
same,Potency,[12],inactive
same,Potency,[14],0.738 µM (active)
same,Potency,[15],6.57 µM (active)
same,outcome,[16],inactive
same,outcome,[17],inactive
same,outcome,[18],inactive
